This is part of a sample that, as a whole, favours compounds with a hit. Of some 83,000 tested, about 20% had one in any assay.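 Step 1: grow cells in 96-well plates. Step 2: add test compound at a single concentration. Step 3: incubate 48 h. Step 4: record percent growth.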 Unmarked numbers belong to inactive results. Active and inactive are the calls of the source. Rule for the calls: active = growth percent below 10; inactive = the rest.
Test system: OVCAR-5 ovarian
Test: NCI-60 one-dose screen, 48 h (100 = growth as untreated, 0 = no growth, -100 = all killed)
Settings: 10 µM unless noted

Row | SMILES | growth
1 | O=S(=O)(NCCNc1nccc(-c2c(-c3ccc(F)c(O)c3)nc3occn23)n1)c1ccccc1 | 101%
2 | Cc1ccc2[nH]c(=O)cc(-n3nncc3COc3ccc(C=O)cc3)c2c1 | 101%
3 | Brc1ccc(C2CC(c3cccc(Nc4ccncc4)c3)=NN2c2ccccc2)cc1 (stereo not drawn) | 89.3%
4 | COc1cc(NCC(O)CN(CC(C)C)C2CCCC2)c2ncccc2c1 (stereo not drawn) | 101%
5 | CC(=O)OCCCCCNc1ccccc1 | 97.5%
6 | CN1CCN(CC#CCNC(=O)[C@]23CCC(C)(C)C[C@H]2C2=CC[C@@H]4[C@@]5(C)Cc6c([nH]c7ccccc67)C(C)(C)[C@@H]5CC[C@@]4(C)[C@]2(C)CC3)CC1 | 98.9%
7 | COc1c(Cl)cc(Cl)c2ccc(C=C3C(=O)N(C)C(=O)N(C)C3=O)nc12 | 111%
8 | Nc1c(C(=O)Nc2ccc(Cl)cc2)cc(-c2nc3ccccc3s2)c(=O)n1NS(=O)(=O)c1ccc(Cl)cc1 | 101%
9 | COc1ccc(C(=O)c2cc3c(N)c(C(=O)Nc4cccc(Br)c4C)sc3nc2C)cc1 | 40.6%
10 | CCN(CC)S(=O)(=O)c1cccc([N+](=O)[O-])c1 | 109%
11 | CCc1c(Nc2ccc(C)cc2)nc(N)[nH]c1=O | 101%
12 | CN1CCN(c2cc(F)c(NC3=C(Cl)C(=O)c4ncccc4C3=O)c(F)c2)CC1 | -59.8% (active)
13 | Cn1c(COC(=O)NCCn2ccnc2)nc2c(N3CCOCC3)nc(-c3ccccc3)nc21 | -91% (active)
14 | COc1cc(CNC(=O)CCCCC[P+](c2ccccc2)(c2ccccc2)c2ccccc2)c(OC)c2c1OCO2 | 99.5%
15 | CC(=O)OCC(=O)[C@@]1(O)CC[C@H]2[C@@H]3CC(=C(Br)Br)C4=CC(=O)CC[C@]4(C)[C@H]3C(=O)C[C@@]21C | 102%
16 | O=C1CCCCCCCCC(O)C(O)CCCC(c2cccs2)O1 (stereo not drawn) | 95.3%
17 | COC(=O)C1=C(C(=O)ONCCN(C)C)C2C=CC1(C(Cc1ccccc1)Nc1ccc(F)cc1)O2 (stereo not drawn) | 100%
18 | CS(=O)(=O)c1ccc(-c2cc3c(oc2=O)-c2ccccc2OC3O)cc1 (stereo not drawn) | 98.2%
19 | Clc1ccc(C2CC(c3cccc(Nc4ccncc4)c3)=NN2c2ccc(Cl)cc2)cc1 (stereo not drawn) | 65.4%

Row | SMILES | growth
20 | CCN(CC)CCCCCCNc1cc(OC)cc2cccnc12 | 97.7%
21 | Clc1cc(Cl)cc(N2N=C(c3cccc(Nc4ccncc4)c3)CC2c2ccc3c(c2)OCO3)c1 (stereo not drawn) | 86.7%
22 | CC(=O)N1N=C(c2cccc(Nc3ccncc3)c2)CC1c1ccc2c(c1)OCO2 (stereo not drawn) | 94.1%
23 | COc1cc(/C=C/C(=O)c2c(C)oc3nc[nH]c(=O)c23)ccc1O | 96.5%
24 | Cc1ccc(C2C3CC4CCCCC4N3[C@@]3(C(=O)Nc4cc(Cl)ccc43)C2C(=O)c2nc3ccccc3[nH]2)cc1 (stereo partly drawn) | 49%
25 | CCCCCOc1ccc(/C=N/Nc2cc(C)nc3ccc(Br)cc23)cc1 | 106%
26 | C=C1C(=O)O[C@H]2[C@H]1CC/C(COC(=O)/C=C/c1c[nH]c3ccccc13)=C\CC[C@@]1(C)O[C@@H]21 | -42.1% (active)
27 | CCCCCN1C=C/C(=C\C(=O)N(C)c2ccc(Br)cc2)c2ccccc21 | 104%
28 | COc1cc2nc(-c3ccc(C(F)(F)F)cc3)cc(OCCN3CCC(O)CC3)c2cc1OC | 51%
29 | COc1cccc(-c2nc3occn3c2-c2ccnc(NCCCNS(=O)(=O)c3cccc(F)c3)n2)c1 | 135%
30 | COc1ccc(C(=O)c2cc3c(N)c(C(=O)Nc4cccc5ccccc45)sc3nc2C)cc1 | 39.9%
31 | CCCCCCCCCCN=C(N)N=C(N)N | 64.1%
32 | CN1CCN(Cc2ccc(NC(=O)c3cncc(C#Cc4cnccc4C(F)(F)F)c3)cc2C(F)(F)F)CC1 | 67.4%
33 | C=C(C)[C@@H]1CC[C@]2(CO)CC[C@]3(C)[C@H](CC[C@@H]4[C@@]5(C)CCCNC(C)(C)[C@@H]5CC[C@]43C)[C@@H]12 | 75%
34 | O=S(=O)(NCCNc1nccc(-c2c(-c3cccc(F)c3)nc3occn23)n1)c1cccc2ccccc12 | 116%
35 | CC(=O)N1c2ccccc2NC2=C(C(=O)N(C)C2(C)C)C1C (stereo not drawn) | 62.5%
36 | O=C(Nc1ccc(F)cc1)c1c(NC(=O)C(F)(F)F)sc2c1CCCCC2 | 22.7%
37 | O=C1Nc2c(ccc(Cl)c2Cl)/C1=C/c1ccc([N+](=O)[O-])cc1 | 98.1%
38 | COc1ccc(-c2nc(N/N=C/c3ccco3)nc(N3CCOCC3)c2C#N)cc1 | 89.6%
